Compound activity (PubChem)
G9a inh = G9a (human) methyltransferase inhibition; Q96KQ7; G9a H3K9 monomethylation, AlphaScreen, 2 h; Potency, µM (titrated, usually from 102 µM), most hits filed as inhibitors; 350,000 tested, 8.8% active; AID 504332; further: nearly all actives have a fitted effect of over 75% in size
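Quantitative HTS format: methyltransferase activity on a biotin-tagged H3K9 peptide is measured by AlphaScreen, using a rabbit anti-monomethyl-H3K9 antibody with streptavidin donor and anti-IgG acceptor beads. Final levels are 20 nM enzyme, 500 nM peptide, 20 uM SAM; 2 h RT.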
BAZ2B block = blocks human BAZ2B. AlphaScreen BAZ2B-H3K14Ac peptide displacement. Potency, µM (top dose mostly 114 µM), most hits filed as inhibitors. 360,000 tested, 4.4% active. AID 504333; further: nearly all actives have a fitted effect of over 60% in size
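Compounds, titrated to a top concentration of 110 uM, were incubated 30 min at room temperature with preformed BAZ2B/acetyl-K14 H3 peptide complex (50 nM each). Proximity signal was measured by AlphaScreen after 20 min with beads.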
HP1b binding inh = inhibitors of HP1-beta chromodomain binding to methylated histone tails. Potency, µM (top dose mostly 114 µM), most hits filed as inhibitors. 390,000 tested, 0.56% active. AlphaScreen HP1-beta / biotin-H3K9me3 peptide binding. P83916; further: nearly all actives have a fitted effect of over 70% in size
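AlphaScreen: HP1-beta (50 nM) preformed 30 min with biotin-H3(1-18)K9me3 peptide (50 nM) in PBS pH 7.4, 0.01% Tween-20. Compound added for 30 min at RT, then streptavidin donor/nickel chelate acceptor beads (10 ug/mL) for 30 min.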
PLK1 PBD block = blocks phosphopeptide binding to human PLK1 polo-box domain; Plk1 PBD binding of FITC phosphopeptide, fluorescence polarization; 360,000 tested, 2.8% active; P53350; Potency, µM, hits mostly inhibitors; further: series mostly up to about 57 µM; nearly all actives have a fitted effect of over 65% in size
Target sequence (P53350 whole entry, looked up, the tested form may be a part): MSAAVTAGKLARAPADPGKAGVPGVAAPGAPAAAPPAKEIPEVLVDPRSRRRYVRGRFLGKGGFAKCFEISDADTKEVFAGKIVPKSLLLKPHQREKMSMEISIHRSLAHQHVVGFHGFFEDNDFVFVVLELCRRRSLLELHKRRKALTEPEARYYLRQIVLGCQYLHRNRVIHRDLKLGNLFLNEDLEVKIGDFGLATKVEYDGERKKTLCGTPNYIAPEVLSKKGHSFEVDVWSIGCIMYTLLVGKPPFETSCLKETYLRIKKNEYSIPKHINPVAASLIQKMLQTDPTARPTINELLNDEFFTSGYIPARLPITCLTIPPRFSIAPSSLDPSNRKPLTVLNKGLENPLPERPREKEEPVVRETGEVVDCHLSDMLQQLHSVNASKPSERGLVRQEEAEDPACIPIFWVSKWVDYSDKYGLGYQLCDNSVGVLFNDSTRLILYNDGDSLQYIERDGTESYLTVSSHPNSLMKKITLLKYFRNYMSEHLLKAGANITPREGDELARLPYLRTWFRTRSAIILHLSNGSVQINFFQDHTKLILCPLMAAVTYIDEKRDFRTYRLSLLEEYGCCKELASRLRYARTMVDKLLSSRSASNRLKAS
JMJD2A Tudor = JMJD2A Tudor domain (human) inhibition. O75164. AlphaScreen JMJD2A-Tudor / H3K4me3 peptide binding. Potency, µM (doses to about 114 µM), usual class: inhibitors. 390,000 tested, 4.4% active. AID 504339; further: nearly all actives have a fitted effect of over 50% in size
Sfp inh = blocks B. subtilis Sfp PPTase activity | Potency, µM, hits mostly inhibitors | 310,000 tested, 3.5% active | Q9F4F7 | Biochemical Sfp PPTase activity, qHTS;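 further: the enzyme is Sfp with the accession as filed and its product quenches rhodamine fluorescence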
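After 15 min at room temperature with compound, 15 nM Sfp received 5 uM rhodamine-CoA plus 12.5 uM BHQ-2-ybbR (50 mM Hepes pH 7.6, 10 mM MgCl2). Rate came from the fluorescence difference over 30 min, ex 525/em 598 nm.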
A number is an active result; – = inactive; ? = inconclusive; · = no result shown; ! = not active in a repeat; [ ] = another dose, or the depositor's remark. Sampled rows, rich in hits. Any-hit rate of the full collection: about 12%. The call rests on the fitted dose curve; in most records, active means well fitted curve in the direction sought with a large enough effect; inconclusive means small, poorly fitted or top-dose-only effect, or another doubt; inactive means no such curve, though single readings can be large; an effect the other way counts as inactive or inconclusive.

SMILES | G9a inh | BAZ2B block | HP1b binding inh | PLK1 PBD block | JMJD2A Tudor | Sfp inh
COc1ccc(NC(=O)C2=C(C)Nc3ncnn3C2c2ccccn2)cc1 (centres undefined) | ? | ? | – | · | 89µM | ·
CC(=O)c1ccc(-n2c(CCC(=O)O)ccc2-c2ccc(Cl)cc2)cc1 | 40µM | ? | – | – | – | –
CC[C@@]12CCCN3CCc4c(n(c5ccccc45)C(=O)C1)[C@H]32 | –[0.843 µM] | · | · | · | · | –
CC(=O)n1nc(-c2ccco2)nc1SCc1ccccc1 | 45µM | – | – | ? | – | –
CC1CCCC(NC(=O)/C=C/c2c(F)cccc2Cl)C1C (centres undefined) | · | · | – | – | – | ·
O=C(Nc1cc(C(F)(F)F)ccc1Cl)C(Sc1cccc[n+]1[O-])c1ccccc1 (centres undefined) | 8.9µM | – | – | ? | ? | –
O=S(=O)(O)c1cc2oc(-c3ccccc3)nc2c2ccccc12 | –[12.7 µM] | – | – | – | – | ·
O=C(O)CC1NC(=S)N(Cc2ccccc2)C1=O (centres undefined) | · | · | · | – | · | ·
O=C(N=C1SCC(=O)N1c1ccccc1)c1ccco1 | – | – | – | – | – | –
Cc1nonc1-c1ccc2c(c1)OCO2 | – | – | – | – | – | –
CCCOc1cccc(C(=O)Nc2cc(-c3ccccc3)no2)c1 | – | – | – | · | – | ·
COc1ccc(C(=O)NCCc2c[nH]c3ccc(OC)cc23)cc1 | – | ? | – | – | – | –
COc1ccc(-c2cc3ncc(C)n3c(Nc3ncccc3C(N)=O)n2)cc1OC | 19µM | · | · | · | · | ·
Cc1ccc(NCC(O)C(O)C(O)CO)c(N=Nc2ccccc2)c1C (centres undefined) | –[12.7 µM] | 11.2µM | ? | – | ? | –
COc1ccccc1N1CCN(C(=O)CC(NC(=O)c2ccccc2Cl)c2ccccc2)CC1 (centres undefined) | 44.7µM | – | – | – | – | ·
COc1ccc(NC(=O)C(C)n2nc(-c3cc(C)ccc3C)c3c(c2=O)CCCC3)cc1 (centres undefined) | – | – | – | · | – | ·
COC(=O)C(NNc1ccccc1C)(NC(=O)c1ccc(F)cc1)C(F)(F)F (centres undefined) | 3.2µM | – | ? | 27µM | ? | –
Cc1nc2ccccc2n1Cc1n[nH]c(=S)n1-c1ccc(Cl)cc1 | ? | – | – | – | – | –
O=C(O)c1cccc(S(=O)(=O)Nc2ccc3oc(=O)sc3c2)c1 | ? | – | – | ? | – | 11µM
CCC(C)NCCCOc1c(C)cc(C)cc1Br (centres undefined) | 8.9µM | 79µM | – | – | ? | ?
Cc1ccc(CNC(=O)CO/N=C/c2ccc3c(c2)OCO3)cc1 | – | – | – | 27µM | – | –
CC12CN3CC(=O)N4CC5(C)CN(CC(C)(C4)C5=O)C(=O)CN(C1)CC(C)(C3)C2=O | 35µM | – | – | – | – | –
NC(Cc1ccc2nonc2c1)C(=O)O (centres undefined) | 13µM | 79µM | – | – | 8.9µM | ?
O=C1CSC(=S)N1c1cccc(Cl)c1 | – | – | – | ? | – | –
CCOC(=O)c1[nH]c(C)c(C(=O)N(CC)CC)c1C | 79.4µM | – | – | – | – | –
SMILES | G9a inh | BAZ2B block | HP1b binding inh | PLK1 PBD block | JMJD2A Tudor | Sfp inh
COc1ccc([N+](=O)[O-])cc1NC(=O)CC1SC(=Nc2cccc(C)c2C)N(/N=C/c2cccc(OC)c2OC)C1=O (centres undefined) | 35µM | – | – | – | – | –
COc1ccc(CC(=O)Nc2ccc(S(=O)(=O)N(C)C)cc2)cc1OC | –[12.7 µM] | – | – | – | – | –
O=C(O)CCn1cc(/C=C2/NC(=S)N(c3ccccc3)C2=O)c(-c2ccccc2)n1 | 22µM | – | – | – | ? | –
Cc1cccc(-c2nc(SCC(=O)N(C)c3ccccc3)c3c(=O)n(C)c(=O)n(C)c3n2)c1 | – | – | – | · | – | ·
Cn1cccc1/C=C(/C#N)C(N)=S | ? | ? | – | – | – | –
Cc1ccc(C)c(Cn2c(O)c(N=NC(=S)Nc3ccccc3F)c3ccccc32)c1 | ? | – | ? | 23.8µM | ? | –
Cc1cc(OCCn2ccnc2)cc(C(C)C)c1 | 11µM | 28µM | 22µM | – | 0.79µM | –
COc1ccc(Cn2c(SCc3ccc(C(=O)NC4CCCC4)cc3)nc3cccnc32)cc1 | – | – | – | · | – | ·
O=C1[C@H]2[C@@H](C(=O)N1c1cccc3ccccc13)C1(C(=O)c3ccccc3C1=O)N1CCC[C@@H]21 | 39.8µM | ? | – | – | – | ?
CCC12CCCN3CCc4c(n(c5ccccc45)C(O)(C(=O)OC)C1)C32 (centres undefined) | 50µM | – | – | – | – | –
COC(=O)c1sc2cc(C(F)(F)F)cnc2c1-c1cccnc1 | – | – | – | – | – | –
CCn1c(=O)c2[nH]c(Cl)nc2n(CC)c1=O | · | · | · | – | · | ·
CN(C)c1ccc(NC(=O)/C=C/c2c(Cl)cccc2Cl)cc1 | 1.78µM | ? | ? | – | – | –
O=C1CC(N2CCN(c3ccccc3O)CC2)C(=O)N1Cc1ccccc1 (centres undefined) | – | – | – | – | – | –
CCCNC(=O)C1CN(C(=O)c2nn(Cc3ccccc3)c(=O)c3ccccc23)c2ccccc2O1 (centres undefined) | –[12.7 µM] | – | – | – | – | ·
Cc1ccc(C)c(NC(=O)CCC(=O)N/N=C/c2ccc3c(c2)OCO3)c1 | – | – | – | 17µM | ? | –
COc1ccc(-c2noc(CCC(=O)N3CCN(c4ccc(F)cc4)CC3)n2)cc1 | · | · | – | – | – | ·
CCn1c(SCC(=O)Nc2cc(NC(C)=O)ccc2OC)nnc1-c1ccccn1 | – | ? | – | – | 50µM | –
O=C(CC(=O)c1ccncc1)c1ccccc1 | · | · | – | – | 32µM | ·
COc1ccc2c(c1)CCc1sc(NC(=O)c3ccco3)nc1-2 | 40µM | – | – | ? | – | ?
Cc1csc(CNC(=O)c2cc(COc3c(C)cccc3C)on2)n1 | – | – | – | – | – | –
COc1ccc(C(=O)N2CCC(C(=O)Nc3ccccc3Cl)CC2)cc1 | – | – | – | · | – | ·
Cc1c(CNCCC2=CCCCC2)c(C(=O)O)c(C)n1Cc1ccccc1 | 50µM | – | – | – | – | –
Cc1cccc(CNc2ncncc2-c2ccccc2C)c1 | –[0.501 µM] | · | · | · | · | –
COc1ccc(N2CCN(c3oc(-c4ccc(OC)c(OC)c4)nc3C#N)CC2)cc1 | –[2.33 µM] | ? | – | – | – | ?
Cc1cn([C@H]2C[C@H](O)[C@@H](CNCc3cc(Br)ccc3OCc3ccccc3)O2)c(=O)[nH]c1=O | · | · | · | – | · | ·
